The values below come from PubChem BioAssay.

Assay [1] in a line: small molecules captured by biotinylated probe aFSTL3 – biochemical, small-molecule microarray, fluorescence 635/667, stem cell growth factor project, primary screen (AID 1064).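 Further: measures binding of the biotinylated anti-FSTL3 antibody to printed compounds.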 Conditions: higher = more signal.
Assay [2] is described as follows: binders from COS7 lysate, DM2A8 probe, primary screen, torsin A project, cell lysate, small-molecule microarray, fluorescence 635/667 (AID 1065). Conditions: higher = more signal, COS7 lysate expressing mutant human TOR1A.
Assay [3] is described as follows: small molecules captured by biotinylated probe aFGF2 – biochemical, small-molecule microarray, fluorescence 635/667, stem cell growth factor project, primary screen (AID 1067).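 Further: measures binding of biotinylated aFGF2 protein to printed compounds on slides; z-score merges feature fluorescence and signal-to-noise across triplicate slides.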 To be noted: higher = more signal.
Assay [4] in a line: small molecules captured by biotinylated probe aFGF10 – biochemical, small-molecule microarray, fluorescence 635/667, stem cell growth factor project, primary screen (AID 1071).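 Further: score merges 667 nm spot intensity and signal to noise from triplicate slides.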 To be noted: higher = more signal.
Assay [5] has as its target Neurogenic locus notch homolog protein 2 (Homo sapiens) (UniProt Q04721). In words: small molecules binding Notch2 protein – biochemical, small-molecule microarray, 635 nm fluorescence, stem cell growth factors, primary screen (AID 1073). Conditions: higher = more signal.
Assay [6] concerns the target Pro-neuregulin-1, membrane-bound isoform (Homo sapiens) (UniProt Q02297). In words: small molecules binding neuregulin-1 protein – biochemical, small-molecule microarray, fluorescence 635/667, psychiatric disease protein project, primary screen (AID 1075).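 Further: score combines 667 nm spot fluorescence with signal to noise.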 To be noted: NRG1 binding, 635 nm fluorescence, higher = more signal.
Assay [7] concerns Neuregulin-1 EGF-like domain. In words: small molecules binding NRG1 EGF domain – biochemical, small-molecule microarray, 635 nm fluorescence, primary screen (AID 1081).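 Further: binding of the protein to compounds printed on small-molecule microarray slides.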 To be noted: higher = more signal.
Assay [8] can be described thus: FRG1 expression reporter modulators in myotubes – cell-based, C2C12 myotubes, firefly/Renilla luciferase, luminescence, FRG1 inhibition for FSHD, primary screen (AID 1084). To be noted: FRG1 promoter luciferase, higher = more signal, called active from +8 up or from −8 down.
The nature of assay [9]: small molecules captured by biotinylated probe aFST – biochemical, small-molecule microarray, fluorescence 635/667, stem cell growth factor project, primary screen (AID 1086).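 Further: score merges 667 nm fluorescence with signal-to-noise of each printed compound spot.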 To be noted: higher = more signal.
Assay [10] can be described thus: binders of probe aHhip on microarray, primary screen, stem cell growth factor project, biochemical, small-molecule microarray, fluorescence 635/667 (AID 1087).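 Further: score merges spot fluorescence at 667nm with spot signal to noise ratio.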 To be noted: higher = more signal.

Active and inactive are the calls of the source.

Sequence of Pro-neuregulin-1, membrane-bound isoform (Homo sapiens) (Q02297 whole entry, looked up, the tested form may be a part, canonical isoform): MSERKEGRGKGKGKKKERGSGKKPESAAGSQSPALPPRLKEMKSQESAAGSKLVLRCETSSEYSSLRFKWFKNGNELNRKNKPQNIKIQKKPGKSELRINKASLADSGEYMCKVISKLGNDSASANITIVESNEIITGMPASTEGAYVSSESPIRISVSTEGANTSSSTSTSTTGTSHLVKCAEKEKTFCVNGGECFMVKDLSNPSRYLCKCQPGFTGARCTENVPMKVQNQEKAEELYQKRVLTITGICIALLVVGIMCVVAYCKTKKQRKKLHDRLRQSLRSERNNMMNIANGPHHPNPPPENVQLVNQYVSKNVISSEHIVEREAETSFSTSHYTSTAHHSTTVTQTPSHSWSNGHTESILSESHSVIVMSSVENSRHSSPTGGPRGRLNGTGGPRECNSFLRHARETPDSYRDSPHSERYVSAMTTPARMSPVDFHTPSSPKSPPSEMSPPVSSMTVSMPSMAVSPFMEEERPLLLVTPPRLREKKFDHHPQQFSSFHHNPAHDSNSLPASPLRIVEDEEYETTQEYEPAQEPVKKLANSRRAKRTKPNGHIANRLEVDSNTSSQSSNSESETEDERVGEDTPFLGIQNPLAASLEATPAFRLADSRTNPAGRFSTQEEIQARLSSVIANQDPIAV
Sequence of Neurogenic locus notch homolog protein 2 (Homo sapiens) (Q04721 whole entry, looked up, canonical isoform): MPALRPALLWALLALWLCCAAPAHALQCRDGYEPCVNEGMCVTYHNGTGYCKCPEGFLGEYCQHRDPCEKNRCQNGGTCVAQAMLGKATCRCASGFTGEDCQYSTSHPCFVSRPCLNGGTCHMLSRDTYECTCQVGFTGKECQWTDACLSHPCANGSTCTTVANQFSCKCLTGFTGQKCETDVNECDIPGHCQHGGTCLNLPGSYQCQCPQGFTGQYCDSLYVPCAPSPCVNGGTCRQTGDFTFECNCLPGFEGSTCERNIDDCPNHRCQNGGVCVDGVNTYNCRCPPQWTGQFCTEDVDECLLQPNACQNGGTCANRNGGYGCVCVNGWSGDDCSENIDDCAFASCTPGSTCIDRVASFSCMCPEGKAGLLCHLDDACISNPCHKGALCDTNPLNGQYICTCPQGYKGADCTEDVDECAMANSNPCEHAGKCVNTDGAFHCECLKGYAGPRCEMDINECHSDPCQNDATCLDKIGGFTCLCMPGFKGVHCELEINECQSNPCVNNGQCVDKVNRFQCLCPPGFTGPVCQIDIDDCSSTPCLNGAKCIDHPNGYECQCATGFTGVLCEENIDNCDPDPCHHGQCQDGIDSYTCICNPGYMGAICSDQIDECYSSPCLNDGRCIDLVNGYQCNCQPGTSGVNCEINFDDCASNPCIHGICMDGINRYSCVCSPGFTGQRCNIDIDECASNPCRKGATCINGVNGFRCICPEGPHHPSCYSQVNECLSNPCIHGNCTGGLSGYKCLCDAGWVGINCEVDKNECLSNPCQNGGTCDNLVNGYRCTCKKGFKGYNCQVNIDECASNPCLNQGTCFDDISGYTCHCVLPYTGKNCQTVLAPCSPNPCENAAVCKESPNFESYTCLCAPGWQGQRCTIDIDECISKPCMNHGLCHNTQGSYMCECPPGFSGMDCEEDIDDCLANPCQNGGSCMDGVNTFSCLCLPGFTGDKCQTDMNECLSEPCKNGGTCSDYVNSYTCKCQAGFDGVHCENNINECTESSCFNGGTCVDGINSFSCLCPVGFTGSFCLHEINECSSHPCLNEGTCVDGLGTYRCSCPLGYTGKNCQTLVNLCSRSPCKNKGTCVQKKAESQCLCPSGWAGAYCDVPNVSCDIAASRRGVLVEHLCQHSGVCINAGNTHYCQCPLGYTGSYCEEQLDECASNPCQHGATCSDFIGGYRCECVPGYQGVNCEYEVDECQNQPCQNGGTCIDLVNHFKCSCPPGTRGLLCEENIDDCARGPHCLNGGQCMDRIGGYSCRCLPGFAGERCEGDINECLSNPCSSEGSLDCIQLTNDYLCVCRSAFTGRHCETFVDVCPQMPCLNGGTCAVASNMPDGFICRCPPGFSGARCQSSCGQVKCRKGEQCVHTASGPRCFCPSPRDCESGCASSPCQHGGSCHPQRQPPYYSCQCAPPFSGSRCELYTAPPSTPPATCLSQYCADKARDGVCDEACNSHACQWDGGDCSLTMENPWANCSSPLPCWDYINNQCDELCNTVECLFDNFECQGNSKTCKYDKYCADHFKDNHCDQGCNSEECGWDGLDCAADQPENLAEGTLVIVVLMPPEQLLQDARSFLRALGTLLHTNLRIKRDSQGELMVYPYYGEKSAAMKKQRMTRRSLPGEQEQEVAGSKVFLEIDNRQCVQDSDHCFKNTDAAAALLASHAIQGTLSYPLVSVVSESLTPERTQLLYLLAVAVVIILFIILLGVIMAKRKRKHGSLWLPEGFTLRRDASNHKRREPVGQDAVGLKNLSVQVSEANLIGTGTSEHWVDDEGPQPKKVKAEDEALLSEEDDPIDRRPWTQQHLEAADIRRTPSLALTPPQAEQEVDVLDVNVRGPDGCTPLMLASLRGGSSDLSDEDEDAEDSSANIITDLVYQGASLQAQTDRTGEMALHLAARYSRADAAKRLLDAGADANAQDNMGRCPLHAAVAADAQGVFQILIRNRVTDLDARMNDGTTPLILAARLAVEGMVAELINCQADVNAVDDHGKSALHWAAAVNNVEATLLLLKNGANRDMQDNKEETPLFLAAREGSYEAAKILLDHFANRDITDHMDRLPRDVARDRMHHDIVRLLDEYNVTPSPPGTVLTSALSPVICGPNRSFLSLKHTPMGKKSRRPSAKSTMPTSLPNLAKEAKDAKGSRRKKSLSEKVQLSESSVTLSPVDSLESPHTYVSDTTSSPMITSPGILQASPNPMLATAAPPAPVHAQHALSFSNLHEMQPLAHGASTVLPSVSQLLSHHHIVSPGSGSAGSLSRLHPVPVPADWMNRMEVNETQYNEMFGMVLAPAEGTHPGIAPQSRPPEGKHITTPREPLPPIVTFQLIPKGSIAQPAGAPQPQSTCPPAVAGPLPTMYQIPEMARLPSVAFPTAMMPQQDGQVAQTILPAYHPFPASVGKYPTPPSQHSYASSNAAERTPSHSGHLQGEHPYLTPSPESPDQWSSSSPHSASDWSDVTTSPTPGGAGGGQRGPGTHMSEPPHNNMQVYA

As for `C=CCOC(=O)[C@H]1[C@@H]2C(=O)O[C@@H](c3ccccc3)[C@@H](c3ccccc3)N2[C@@H](c2ccc(OCCOC(=O)[C@H]3C[C@H]4C(=O)N[C@@H](Cc5ccccc5)C(=O)N4[C@H]3c3ccc(O)cc3)cc2)[C@]12C(=O)Nc1ccccc12`, the composite z-score in assay [1] was -0.298; in assay [2], 0.0087; in [3], -0.0692; in assay [4] it was 0.349; in assay [5], 0.355; in [6], 0.188. In addition, the composite z-score in [7] was 1.29; in assay [9], 0.276; in assay [10], -0.109. The z-score in [8] was 0.458 (inactive).

As for `COCCNC(=O)OCC1CCCC2(CC(OC(=O)NCCc3ccc(F)cc3)CC(CCC(=O)N[C@@H](C)C(=O)OC)O2)O1` (stereo not given in full), the composite z-score is -0.576 in assay [1]; 0.37 in assay [2]; -0.132 in assay [3]; 0.632 in assay [4]; 1.1 in assay [5]; 0.511 in assay [6]. Besides, the composite z-score is 0.777 in assay [7], 0.347 in [9] and -0.196 in [10]. For the same compound, in [8], the z-score is -0.0861 (inactive).

On to `COC(=O)C1=C(C)N(Cc2ccccc2)[C@]23O[C@](C(=O)OC)(C(=O)N2[C@@H]1c1ccccc1)[C@H]1CCOC(=O)[C@H]13`, for which the composite z-score in assay [1] is -0.602; in assay [2] it was 0.601; in assay [3] it was -0.0956; in assay [4], 0.649; in [5], 0.783; in assay [6] it was -0.146. Besides, the composite z-score in assay [7] was 0.815; in assay [9], 0.0592; in assay [10], -0.0645. In assay [8], the z-score was -0.203 (inactive).

As for `COc1ccc(CCNC(=O)[C@@H]2c3ccccc3C(=O)N(c3ccc(C)cn3)[C@H]2c2ccc(CO)cc2)cc1`, the composite z-score in [1] is 1.18; in [2] it was -0.793; in [3], -0.189; in assay [4], -0.715; in [5] it was -1.85; in assay [6] it was -1.13. Also, the composite z-score in assay [7] was 1.2; in assay [9], -0.57; in assay [10], -0.0994. The z-score in assay [8] is 0.379 (inactive).

Regarding `NC(=O)NCC#Cc1ccc2c(c1)[C@]1(C(=O)N2)[C@H](c2ccc(O)cc2)N2[C@H](c3ccccc3)[C@H](c3ccccc3)OC(=O)[C@H]2[C@@H]1C(=O)N1CCCCCCC1`, the composite z-score in assay [1] was 2.38; in assay [2], -0.206; in assay [3], 0.242; in assay [4], 0.122; in assay [5] it was 0.617; in assay [6], 0.467. In addition, the figures for the composite z-score in [7], in assay [9] and in assay [10] were 0.839, 2.31 and 0.257, respectively. In addition, the z-score in assay [8] was -1.21 (inactive).

Turning to `O=C1CCCC=C1C(O)CCOCc1ccccc1` (stereo not given), the composite z-score in assay [1] was -0.149; in assay [2], 0.858; in assay [3] it was -0.0753; in assay [4], 0.0674; in assay [5] it was -0.175; in assay [6] it was -0.573. Besides, the composite z-score in assay [7] is 0.28; in assay [9], -0.0364; in [10], -0.236. In addition, the z-score in assay [8] is 1.58 (inactive).

As for `CN(C)C(=O)[C@@]1(Cc2ccccc2)N=C(c2ccc(OCCCO)cc2)O[C@H]1c1ccccc1CN=[N+]=[N-]`, the composite z-score in assay [1] amounted to 1.35; in [2], 1.92; in assay [3], 0.423; in assay [4] it was 1.13; in assay [5] it was 1.46; in assay [6], 1.96. In addition, the figures for the composite z-score in [7], in assay [9] and in assay [10] were 1.2, 1.42 and 0.898, respectively. Further, the z-score in assay [8] was -1.47 (inactive).

`CCCCCN1CC=CC23O[C@@H]4C=CCOC(=O)[C@@H]4[C@H]2C(=O)N(C(CO)C(C)C)[C@@H]3C1=O` (stereo not given in full): the composite z-score in [1] is 0.232; in [2], -1.58; in assay [3], -0.141; in assay [4], -0.495; in assay [5], -1.15; in assay [6] it was -0.694. Besides, the composite z-score in assay [7] is 0.657; in assay [9], -0.357; in assay [10], -0.15. For the same compound, the z-score in assay [8] was -0.0073 (inactive).

As to `[N-]=[N+]=NCc1ccccc1C[C@]1(C(=O)NCc2ccccc2)N=C(c2ccc(OCCCO)cc2)O[C@H]1c1ccccc1N=[N+]=[N-]`, the composite z-score in assay [1] was 0.741; in [2], -0.0741; in assay [3] it was -0.0231; in assay [4], 1.13; in assay [5], 1.22; in assay [6], 0.799. The results for the composite z-score in assay [7], in assay [9] and in assay [10] were 1.01, 1.16 and 0.295, respectively. For the same compound, in assay [8], the z-score was -1.34 (inactive).

For `COCCCNC(=O)[C@@]1(Sc2ccc(C)cc2)CC(=O)N(Cc2ccccc2)[C@@H]1c1ccc(CO)cc1I`, the composite z-score in assay [1] is 0.438; in assay [2], 0.258; in assay [3], 0.193; in assay [4] it was -0.134; in [5], -0.895; in [6] it was 1.38. Also, the composite z-score in assay [7] was -0.118; in assay [9] it was 0.458; in assay [10], 0.0327. In assay [8], the z-score was -0.646 (inactive).

Take `COc1cccc([C@H]2Oc3ccc(OC)cc3C(=NOC(C)CN3CCCc4nc(C)c(C)cc43)[C@@H]2O)c1` (stereo not given in full): the composite z-score in assay [1] is -0.437; in [2] it was 0.15; in assay [3] it was -0.0316; in [4] it was 0.32; in assay [5], 0.687; in assay [6], 0.146. Moreover, the composite z-score in assay [7] was 0.541; in assay [9], -0.055; in assay [10], 0.154. Besides, the z-score in assay [8] is 2.49 (inactive).

As for `CCCNC(=O)OC[C@H]1O[C@H](CCON=CC[C@@H]2C=C[C@H](OC(C)=O)[C@@H](COC(C)=O)O2)C=C[C@@H]1Oc1ccc(OC)cc1`, the composite z-score was -0.458 in assay [1]; 0.453 in assay [2]; -0.112 in [3]; 0.423 in assay [4]; 0.605 in assay [5]; -0.367 in assay [6]. The composite z-score was 0.576 in [7], 0.014 in [9] and -0.134 in assay [10]. Moreover, in assay [8], the z-score was 0.335 (inactive).

`COc1ccc(O[C@H]2C=C[C@@H](c3ccccc3)O[C@@H]2COC(=O)CCC(C)=NO[C@@H](C)c2cc(-c3c(C)cc(C)cc3C)no2)cc1`: the composite z-score is -0.0675 in assay [1]; -0.499 in [2]; -0.199 in [3]; -0.522 in assay [4]; -1.07 in [5]; -0.524 in assay [6]. The values for the composite z-score in [7], in assay [9] and in assay [10] were -1.08, -0.666 and -0.237, respectively. Moreover, in assay [8], the z-score was 0.0014 (inactive).

In the case of `COCC1=C2[C@@H](CCc3ccccc3)OB(O)C[C@@H]2n2c(=O)n(-c3ccccc3)c(=O)n2C1`, the composite z-score was -0.163 in assay [1]; -0.106 in assay [2]; -0.0695 in assay [3]; 0.882 in [4]; 0.112 in [5]; -0.391 in [6]. The results for the composite z-score in assay [7], in assay [9] and in [10] were 0.751, -0.373 and -0.236, respectively. In addition, the z-score in assay [8] is -3.23 (inactive).

Turning to `Cn1c(=O)n2n(c1=O)[C@H]1[C@H](O)[C@@H]3O[C@@H]3C(=NOC[C@@H](O)COCc3ccco3)[C@H]1CC2`, the composite z-score in assay [1] is -0.319; in [2] it was 0.614; in [3], -0.0538; in assay [4] it was 0.296; in assay [5], 0.515; in assay [6] it was -0.218. The composite z-score in [7] was 0.276; in assay [9] it was 0.0036; in assay [10] it was 0.0373. The z-score in [8] was -0.532 (inactive).

Consider `CCOC(=O)CCN1C(=O)[C@H]2[C@H]3[C@H](O)[C@H](O)CC(=NOCc4ccccc4)[C@@H]3CC[C@H]2C1=O`, for which the composite z-score in assay [1] is -0.572; in [2], 0.227; in assay [3], -0.201; in assay [4], 0.193; in assay [5], 0.93; in assay [6] it was 0.22. Also, the composite z-score in assay [7] was 0.588; in assay [9] it was 0.0033; in [10], -0.0645. Moreover, the z-score in assay [8] was -0.48 (inactive).

On to `C#CCCCON=C1C[C@@H](O)[C@@H](O)[C@@H]2[C@@H]3C(=O)N([C@@H](C)c4ccccc4)C(=O)[C@@H]3CC[C@H]12`, for which the composite z-score in assay [1] is -0.196; in assay [2] it was -0.0639; in assay [3] it was -0.127; in assay [4], 0.342; in assay [5] it was 0.76; in assay [6] it was 0.233. For the same compound, the composite z-score in assay [7] is 0.755; in [9], 0.342; in assay [10] it was -0.0994. In addition, the z-score in [8] is 0.548 (inactive).
